SMILES strings stand for the structures. Compounds without any hit were thinned out: in the full panel of roughly 83,000, 20% have a hit.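 In brief: 96-well plates, 48 h treatment, single concentration, percent growth endpoint.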 Active and inactive are the calls of the source.

In the assay the test system is HCC-2998 colon. The experiment in a line: NCI-60 one-dose screen, 48 h (100 = growth as untreated, 0 = no growth, -100 = all killed). Conditions: 10 µM. The method, then: Growth inhibition of the HCC-2998 human tumor cell line is measured as a screen for anti-cancer activity. Cells are grown in 96 well plates and exposed to the test compound for 48 hours. Compounds are tested at a single concentration, which is 10^-5 M for most compounds. The reported endpoint is percent growth (GI% or GIPRCNT), where numbers from 0 - 100% represent growth inhibition, and numbers from -100% - 0 represent cell death. For example, a value of 40 represents 60% growth inhibition. A value of 0 means no net growth occurred over the course of the experiment. A value of -40 indicates 40% of cells at the beginning of the experiment died by the end of the experiment. A value of -100 means all cells are dead at the end of the experiment.
NCI-60 Human Tumor Cell Lines Screen was performed using the standard one-dose NCI protocol, which is described in more detail at https://dtp.cancer.gov/discovery_development/nci-60/default.htm.
Compounds with GIPRCNT values below 10 were considered active. Activity score was based on GIPRCNT using the following formula: […]
Score is 0 for GIPRCNT values of 100 or above, 50 for GIPRCNT values of 0, and 100 for GIPRCNT values of -100.
Turning to `COc1cc(/C=C/c2cc(/C=C/c3ccc(O)c(OC)c3)[nH]c(=O)n2)ccc1O`, the growth was 71% (inactive).

Turning to `NS(=O)(=O)Oc1ccc(-c2ccc3sccc3c2)cc1`, the growth was 99.2% (inactive).

As for `Cc1c(Cl)cccc1NC(=O)CN1CCOCC1`, the growth was 103% (inactive).

Take `CCN(CC)CCOc1cccc2c1C(=O)c1cccc(OCCN(CC)CC)c1C2=O`: the growth is 54.7% (inactive).

As to `c1ccc2c(c1)Cc1ccccc1N2CCN1CCCCC1`, the growth is 86% (inactive).

As for `CCCCC/C=C/C/C=C/CCCCCCCC1=NC(C)(C)CN1C(C)C`, the growth was -9.05% (active).

In the case of `CC1(C)N=C(N)N=C(N)N1c1cccc(C#N)c1`, the growth is 58.4% (inactive).

As for `COc1cc2cc(Oc3ccc(NC(=O)c4ccc(Cl)c(C(F)(F)F)c4)cc3)c(C)nc2cc1OC`, the growth was 41.3% (inactive).

`C(=N\Nc1ncnc2sc3c(c12)CCNC3)/c1cccc2ccccc12`: the growth was 92.6% (inactive).

In the case of `C/C(=C/CCC(C)[C@@H]1CC[C@]2(C)C3=C(CC[C@@]12C)[C@@]1(C)CCC(=O)C(C)(C)[C@@H]1CC3)C(=O)O` (stereo not given in full), the growth was -85.3% (active).

As to `COc1ccc(-c2onc(N)c2-c2cc(OC)c3c(c2)OCO3)cc1`, the growth is 52.1% (inactive).

As to `O=C(N/N=C/c1ccc(Cl)cc1)c1ccc(Cc2n[nH]c(=O)c3cccnc23)cc1`, the growth was 89.8% (inactive).

Take `Clc1nc2ccccc2cc1Cn1nnc(Cc2ccccc2)n1`: the growth is 81.3% (inactive).

As to `CCc1ccc(-c2ccc(-n3nc(C)c4c(N)nc(Cc5ccccc5)nc43)cc2)cc1`, the growth was 23.7% (inactive).

For the compound `COc1ccc(-c2nn(-c3cccc(Cl)c3)cc2/C=C2\NC(=S)N(c3ccc(Cl)cc3)C2=O)cc1`, the growth is 23.2% (inactive).

For the compound `COc1ccc(C(=O)CSc2nc(-c3cc(OC)ccc3OC)cc(-c3ccc(OC)cc3)c2C#N)cc1`, the growth is 108% (inactive).

For `CCOC(=O)c1cc(C(=O)c2cc(OC)cc(OC)c2)n2nc(C)ccc12`, the growth is 54.1% (inactive).

For the compound `CCOc1ccccc1/C=N/N1CCCCCC1`, the growth was 93.5% (inactive).

For `CC(=O)Nc1cc2c(cc1Cl)Cc1cc(Cl)ccc1-2`, the growth was 65.6% (inactive).

In the case of `C=CCn1c(SCC(=O)Nc2ccc(C(=O)/C=C/c3ccc(Cl)cc3)cc2)nnc1-c1cc(-c2ccccc2)nc2ccccc12`, the growth is 87.4% (inactive).

For `Cc1ccc(C2=NN(c3ccc(S(C)(=O)=O)cc3)C(=O)CC2)cc1`, the growth is 47.2% (inactive).

Take `C[C@]12CCC3c4ccc(O)cc4C[C@@H](CCCCCCCCCS(=O)CCCC(F)(F)C(F)(F)F)C3C1CC[C@@H]2O` (stereo not given in full): the growth was 87% (inactive).

Consider `CN1CCN(CCCn2c(=O)c3sc4ncccc4c3n3nnc(-c4ccccc4)c23)CC1`, for which the growth is -5.79% (active).

As for `CC(C)Cc1ccc([C@H](C)C(=O)O)cc1`, the growth is 108% (inactive).

Regarding `COc1ccc(/C(C#N)=C/c2ccccc2OC)cc1`, the growth was 50.2% (inactive).

As to `CCOC(=O)CSc1nc(-c2cc(OC)ccc2OC)cc(-c2ccc(OC)cc2)c1C#N`, the growth was 85.5% (inactive).

With `COc1cc(C2C(C#N)=C(N)Oc3cc(O)ccc32)cc(OC)c1OC` (stereo not given), the growth is 27.6% (inactive).

Consider `CC(C)c1ccc(C(C)C(=O)N(CC2=C(C(C)c3ccccn3)c3ccccc3C2)C(C)C)cc1` (stereo not given), for which the growth is 37.3% (inactive).

Regarding `O=C1/C(=C/c2ccc([N+](=O)[O-])s2)Oc2cc(Cl)ccc21`, the growth is 2.91% (active).

`COc1ccc(-c2nnc(SCC(=O)Nc3ccc(C(=O)/C=C/c4ccccc4)cc3)n2-c2ccccc2)cc1OC`: the growth was 110% (inactive).

Turning to `COc1cc2cc(Oc3ccc(NC(=O)Nc4ccc(Cl)c(C(F)(F)F)c4)cc3)c(C)nc2cc1OC`, the growth was -13.1% (active).

Take `N#CCc1csc(Cc2ccccc2)n1`: the growth was 104% (inactive).

`COc1cc2cc(Oc3ccc(NC(=O)c4ccccc4)cc3)c(C)nc2cc1OC`: the growth was 125% (inactive).

Regarding `Cc1ccc(C)c(COc2cc(NC(=O)c3ccc4c(c3)OCO4)ccc2N(C)S(C)(=O)=O)c1`, the growth is -41.5% (active).

Take `COc1ccc(/C=c2\sc3n(c2=O)C(c2cc(OC)c(OC)c(OC)c2)C=C(c2ccc(OC)c(OC)c2)N=3)cc1OC` (stereo not given): the growth was 106% (inactive).

Turning to `O=C(Nc1cc([N+](=O)[O-])c2[nH]c(=O)c3ccccc3c2c1)C(F)(F)F`, the growth is 89.3% (inactive).

Turning to `COc1cc(-c2nn(-c3ccc(NC(=O)NCCCNC(=O)c4ccccc4)cc3)cc2-c2ccncc2)ccc1Cl`, the growth was 32% (inactive).

As to `Cc1cc(NC(=O)c2ccc(C)c(Nc3nccc(-c4cccnc4)n3)c2)cc(-n2cnc(C)c2)c1`, the growth was 70.8% (inactive).

Regarding `O=[N+]([O-])c1cc(Cl)cc(Cl)c1O`, the growth was 105% (inactive).

On to `CCOC(=O)CN(c1sc(C)c(C)c1C(=O)OCC)S(=O)(=O)c1ccc(C)cc1`, for which the growth was 100% (inactive).
